Source: PubChem BioAssay AID1159580 (chemical genetic matrix, 2015)
Hit rate of the full screen: of about 5,500 compounds, about 2,000 (36%) were called active. Inconclusive results (about 18%) are left out. No stated cut-off is given here; in the data, active means normalized growth mostly below about 0.91 (no sharp cut-off); inconclusive means no clear call, values can overlap the other calls; inactive means mostly above about 0.92. Some of the results follow.

Experiment: chemical genetic growth profiling, strain panel (AID 1159580);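 further: tested at 20 µM; growth read once vehicle control cultures reached saturation at 30 °C; 1 = growth at the plate median or of vehicle wells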
Conditions: S. cerevisiae deletion strains, growth OD
[1] = locus YAL040C, strain CLN3, stronger effect = lower value
[2] = locus YCL061C, strain MRC1 (second series), stronger effect = lower value
[3] = locus YDR363W, strain ESC2, stronger effect = lower value
[4] = locus YER002W, strain NOP16, stronger effect = lower value
[5] = locus YMR307W, strain GAS1, stronger effect = lower value
[6] = locus YNL153C, strain GIM3, stronger effect = lower value
[7] = locus YNL175C, strain NOP13, stronger effect = lower value
[8] = locus YNL197C, strain WHI3, stronger effect = lower value
[9] = locus YNL224C, strain SQS1, stronger effect = lower value
[10] = locus YOR083W, strain WHI5 (second series), stronger effect = lower value
[11] = locus YPL055C, strain LGE1, stronger effect = lower value
[12] = locus YHR030C, strain SLT2, stronger effect = lower value
[13] = locus YHR079C, strain IRE1, stronger effect = lower value
[14] = locus YJL095W, strain BCK1, stronger effect = lower value
[15] = locus YJR066W, strain TOR1, stronger effect = lower value
[16] = locus YLR113W, strain HOG1, stronger effect = lower value
[17] = locus YNL183C, strain NPR1, stronger effect = lower value
[18] = locus YOR231W, strain MKK1, stronger effect = lower value
[19] = locus YPL256C, strain CLN2, stronger effect = lower value

Measured: normalized growth

Nc1ncnc2c1ncn2C1CCCO1 (centres undefined)
inactive: locus YAL013W, strain DEP1, stronger effect = lower value 1.03 | [1] 1.03 | [2] 0.997 | [3] 1.02 | [4] 0.967 | locus YJR075W, strain HOC1, stronger effect = lower value 1.02 | [5] 1 | [6] 0.989 | [7] 0.986 | [8] 0.967 | [9] 1 | [10] 0.977 | [11] 1.02

O=C1c2cccc3c(Sc4ccccc4)ccc(c23)C(=O)N1NCCO
active: [12] 0.577 | [16] 0.771 | [19] 0.757
inactive: locus YAR019C, strain CDC15, stronger effect = lower value 0.921 | locus YBL105C, strain PKC1, stronger effect = lower value 0.926 | locus YBR135W, strain CKS1, stronger effect = lower value 0.92 | locus YBR136W, strain MEC1, stronger effect = lower value 0.929 | locus YBR160W, strain CDC28, stronger effect = lower value 0.922 | locus YDL017W, strain CDC7, stronger effect = lower value 0.929 | locus YDL028C, strain MPS1, stronger effect = lower value 0.924 | locus YDL101C, strain DUN1, stronger effect = lower value 0.916 | locus YDL108W, strain KIN28, stronger effect = lower value 0.929 | locus YDL132W, strain cdc53, stronger effect = lower value 0.941 | locus YDL214C, strain PRR2, stronger effect = lower value 0.861 | locus YDR052C, strain DBF4, stronger effect = lower value 0.941 | locus YDR054C, strain cdc34, stronger effect = lower value 0.936 | locus YDR226W, strain ADK1, stronger effect = lower value 0.952 | locus YDR477W, strain SNF1, stronger effect = lower value 0.853 | locus YER123W, strain YCK3, stronger effect = lower value 0.855 | locus YER133W, strain GLC7, stronger effect = lower value 0.908 | locus YFL009W, strain cdc4, stronger effect = lower value 0.912 | locus YFL029C, strain CAK1, stronger effect = lower value 0.911 | locus YFR003C, strain YPI1, stronger effect = lower value 0.923 | locus YFR019W, strain FAB1, stronger effect = lower value 0.897 | locus YFR028C, strain CDC14, stronger effect = lower value 0.938 | locus YGR040W, strain KSS1, stronger effect = lower value 0.859 | locus YGR052W, strain FMP48, stronger effect = lower value 0.83 | locus YGR092W, strain DBF2, stronger effect = lower value 0.734 | [13] 0.84 | locus YHR082C, strain KSP1, stronger effect = lower value 0.8 | locus YHR205W, strain SCH9, stronger effect = lower value 0.857 | locus YIL147C, strain SLN1, stronger effect = lower value 0.921 | [14] 0.771 | locus YJL128C, strain PBS2, stronger effect = lower value 0.816 | locus YJL157C, strain FAR1, stronger effect = lower value 0.896 | locus YJR016C, strain ILV3, stronger effect = lower value 0.921 | locus YJR066W, strain TOR1 (second series), stronger effect = lower value 0.93 | [15] 0.805 | locus YKL048C, strain ELM1, stronger effect = lower value 0.831 | locus YKL067W, strain YNK1, stronger effect = lower value 0.861 | locus YKL101W, strain HSL1, stronger effect = lower value 0.804 | locus YKL193C, strain SDS22, stronger effect = lower value 0.912 | locus YKL203C, strain TOR2, stronger effect = lower value 0.887 | locus YLR133W, strain CKI1, stronger effect = lower value 0.844 | locus YLR403W, strain SFP1, stronger effect = lower value 0.863 | locus YML070W, strain DAK1, stronger effect = lower value 0.857 | locus YMR001C, strain CDC5, stronger effect = lower value 0.914 | locus YMR205C, strain PFK2 (second series), stronger effect = lower value 0.854 | locus YMR277W, strain FCP1, stronger effect = lower value 0.904 | locus YNL006W, strain LST8, stronger effect = lower value 0.931 | locus YNL020C, strain ARK1, stronger effect = lower value 0.814 | locus YNL161W, strain CBK1, stronger effect = lower value 0.927 | [17] 0.784 | locus YNL207W, strain RIO2, stronger effect = lower value 0.922 | locus YNL222W, strain SSU72, stronger effect = lower value 0.921 | locus YNL307C, strain MCK1 (second series), stronger effect = lower value 0.834 | locus YOL078W, strain AVO1, stronger effect = lower value 0.911 | locus YOL136C, strain PFK27, stronger effect = lower value 0.853 | locus YOR061W, strain CKA2, stronger effect = lower value 0.877 | locus YOR119C, strain RIO1, stronger effect = lower value 0.936 | [18] 0.845 | locus YOR329C, strain SCD5, stronger effect = lower value 0.93 | locus YPL031C, strain PHO85, stronger effect = lower value 0.837 | locus YPL153C, strain RAD53, stronger effect = lower value 0.82 | locus YPL204W, strain HRR25, stronger effect = lower value 0.837 | locus YPL209C, strain IPL1, stronger effect = lower value 0.923 | locus YPR025C, strain CCL1, stronger effect = lower value 0.926 | locus YPR106W, strain ISR1, stronger effect = lower value 0.915 | locus YPR111W, strain DBF20, stronger effect = lower value 0.957 | strain NNK1, stronger effect = lower value 0.897 | strain TSCII, stronger effect = lower value 0.917

C[N+]1(C)CCOC(O)(c2ccc(-c3ccc(C4(O)C[N+](C)(C)CCO4)cc3)cc2)C1 (centres undefined)
inactive: [1] 1.09 | [2] 0.993 | locus YDR150W, strain NUM1, stronger effect = lower value 0.99 | [3] 1.02 | [4] 1 | locus YGR078C, strain PAC10, stronger effect = lower value 1.01 | locus YMR263W, strain SAP30, stronger effect = lower value 1 | [5] 0.993 | [6] 1.05 | [7] 1 | [8] 1.01 | [9] 1 | [10] 1.02 | [11] 0.971 | locus YPL241C, strain CIN2, stronger effect = lower value 1

CC(C)NCC(O)COc1ccc(COCCOC(C)C)cc1 (centres undefined)
inactive: locus YAL021C, strain ccr4, stronger effect = lower value 1 | locus YAL026C, strain drs2, stronger effect = lower value 1.01 | locus YAL030W, strain snc1, stronger effect = lower value 0.998 | locus YBL061C, strain skt5, stronger effect = lower value 0.997 | locus YBR009C, strain hhf1, stronger effect = lower value 0.998 | locus YBR023C, strain chs3, stronger effect = lower value 0.998 | locus YBR171W, strain sec66, stronger effect = lower value 1 | locus YBR231C, strain swc5, stronger effect = lower value 1 | locus YBR279W, strain paf1, stronger effect = lower value 1 | locus YCL011C, strain gbp2, stronger effect = lower value 1.01 | locus YCL016C, strain dcc1, stronger effect = lower value 0.999 | locus YCL061C, strain MRC1, stronger effect = lower value 1 | locus YCL069W, strain vba3, stronger effect = lower value 1 | locus YCR088W, strain abp1, stronger effect = lower value 0.997 | locus YDL005C, strain med2, stronger effect = lower value 1 | locus YDL040C, strain nat1, stronger effect = lower value 1 | locus YDR001C, strain nth1, stronger effect = lower value 1.01 | locus YDR069C, strain doa4, stronger effect = lower value 1.02 | locus YDR137W, strain rgp1, stronger effect = lower value 1.02 | locus YDR159W, strain sac3, stronger effect = lower value 0.979 | locus YDR195W, strain ref2 0.97 | locus YDR297W, strain sur2, stronger effect = lower value 1.01 | locus YDR334W, strain swr1, stronger effect = lower value 1 | locus YDR335W, strain msn5, stronger effect = lower value 1 | locus YDR392W, strain spt3, stronger effect = lower value 0.947 | locus YEL003W, strain gim4, stronger effect = lower value 1 | locus YEL037C, strain rad23, stronger effect = lower value 1.02 | locus YEL061C, strain CIN8 (second series), stronger effect = lower value 1 | locus YER015W, strain faa2, stronger effect = lower value 0.995 | locus YER016W, strain bim1, stronger effect = lower value 0.988 | locus YER111C, strain swi4, stronger effect = lower value 1 | locus YER155C, strain BEM2 (second series), stronger effect = lower value 1 | locus YFR010W, strain ubp6, stronger effect = lower value 1.03 | locus YGL167C, strain pmr1, stronger effect = lower value 1.01 | locus YGL173C, strain kem1, stronger effect = lower value 1 | locus YGL227W, strain vid30, stronger effect = lower value 1 | locus YGL240W, strain doc1, stronger effect = lower value 1 | locus YGL253W, strain hxk2, stronger effect = lower value 0.999 | locus YHR013C, strain ard1, stronger effect = lower value 0.995 | locus YHR027C, strain rpn1, stronger effect = lower value 0.999 | [12] 1.04 | [13] 1.05 | locus YHR142W, strain chs7, stronger effect = lower value 1.01 | locus YJL092W, strain hpr5, stronger effect = lower value 0.994 | locus YJL095W, strain BCK1 (second series), stronger effect = lower value 1 | [14] 0.976 | locus YJL115W, strain asf1, stronger effect = lower value 0.999 | locus YJL129C, strain trk1, stronger effect = lower value 1 | locus YJL154C, strain vps35, stronger effect = lower value 1.01 | locus YJL164C, strain tpk1, stronger effect = lower value 1.01 | locus YJL166W, strain qcr8, stronger effect = lower value 1.01 | locus YJL187C, strain SWE1, stronger effect = lower value 1.01 | [15] 0.987 | locus YKL160W, strain elf1, stronger effect = lower value 1 | locus YKR026C, strain gcn3, stronger effect = lower value 0.986 | locus YKR091W, strain srl3, stronger effect = lower value 1 | locus YLL001W, strain dnm1, stronger effect = lower value 0.983 | locus YLL026W, stronger effect = lower value 0.998 | locus YLL041C, strain sdh2, stronger effect = lower value 1 | locus YLR027C, strain aat2, stronger effect = lower value 0.998 | [16] 0.984 | locus YLR221C, strain rsa3, stronger effect = lower value 1.01 | locus YLR258W, strain gsy2, stronger effect = lower value 0.999 | locus YLR262C, strain YPT6 (second series), stronger effect = lower value 1.01 | locus YLR320W, strain mms22, stronger effect = lower value 0.999 | locus YLR342W, strain FKS1, stronger effect = lower value 1 | locus YLR357W, strain rsc2, stronger effect = lower value 0.982 | locus YLR370C, strain arc18, stronger effect = lower value 1 | locus YLR384C, strain iki3, stronger effect = lower value 0.999 | locus YML120C, strain ndi1, stronger effect = lower value 0.984 | locus YMR058W, strain fet3, stronger effect = lower value 1.01 | locus YMR125W, strain sto1, stronger effect = lower value 0.994 | locus YMR129W, stronger effect = lower value 1 | locus YMR205C, strain PFK2, stronger effect = lower value 0.981 | locus YMR231W, strain pep5, stronger effect = lower value 0.998 | locus YNL071W, strain lat1, stronger effect = lower value 1.01 | [17] 0.996 | locus YNL209W, strain ssb2, stronger effect = lower value 1 | locus YNL248C, strain rpa49, stronger effect = lower value 0.999 | locus YNL322C, strain KRE1 (second series), stronger effect = lower value 0.987 | locus YNR049C, strain mso1, stronger effect = lower value 1 | locus YOR001W, strain rrp6, stronger effect = lower value 1 | locus YOR070C, strain gyp1, stronger effect = lower value 1.01 | locus YOR080W, strain dia2, stronger effect = lower value 0.997 | locus YOR083W, strain WHI5, stronger effect = lower value 1 | locus YOR106W, strain vam3, stronger effect = lower value 1.01 | [18] 1.03 | locus YOR265W, strain rbl2, stronger effect = lower value 1.03 | locus YOR270C, strain vph1, stronger effect = lower value 1.01 | locus YOR290C, strain snf2, stronger effect = lower value 1 | locus YPL051W, strain arl3, stronger effect = lower value 1 | locus YPL078C, strain atp4, stronger effect = lower value 1.01 | locus YPL106C, strain sse1, stronger effect = lower value 1 | locus YPL240C, strain hsp82, stronger effect = lower value 1.01 | [19] 1.03
